Screening data: PubChem BioAssay, The Scripps Research Institute Molecular Screening Center
Most compounds without a hit are left out; they make up all but 0.9% or so of the library.
PPARg SRC-2 ag: promotes SRC-2 coactivator recruitment by human PPARgamma; P37231; PPARgamma LBD-SRC-2 recruitment, biochemical; activation, % at 8 µM; actives 0.34% (n = 200,000); AID 1032; in the data active = activation above about 22%;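 note: 0% = vehicle and 100% = reference agonist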
Target sequence (P37231 whole entry, looked up, the tested form may be a part): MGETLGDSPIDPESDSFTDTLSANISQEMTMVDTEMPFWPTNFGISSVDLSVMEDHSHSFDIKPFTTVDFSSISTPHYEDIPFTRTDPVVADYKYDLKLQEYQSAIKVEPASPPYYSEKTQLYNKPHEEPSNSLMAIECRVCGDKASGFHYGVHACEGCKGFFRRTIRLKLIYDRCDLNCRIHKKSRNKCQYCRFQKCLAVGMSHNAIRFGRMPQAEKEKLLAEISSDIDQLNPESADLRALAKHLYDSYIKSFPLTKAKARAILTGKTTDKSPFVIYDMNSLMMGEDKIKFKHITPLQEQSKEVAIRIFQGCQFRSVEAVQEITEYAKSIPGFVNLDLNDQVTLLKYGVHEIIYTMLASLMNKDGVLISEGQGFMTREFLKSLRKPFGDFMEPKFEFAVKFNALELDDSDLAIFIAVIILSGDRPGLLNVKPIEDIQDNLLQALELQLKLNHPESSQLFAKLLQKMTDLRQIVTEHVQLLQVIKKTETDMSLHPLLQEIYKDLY
SRC3 TRFRET art: flags TR-FRET format artefacts in PPARgamma SRC-3 recruitment agonist screen | TR-FRET artefact counter-screen, PPARgamma/SRC-3 format; active compounds read high | AID 1048 | TR-FRET ratio at 8 µM | actives 0.39% (n = 99,000)
PPARg SRC1 recr: agonists of human PPARgamma SRC-1 coactivator recruitment; P37231; PPARgamma-SRC-1 coactivator recruitment biochemical assay; activation, % at 8 µM; actives 0.41% (n = 200,000); in the data active = activation above about 19%;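 note: 0% = DMSO and 100% = reference agonist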
TR-FRET SRC-2 ct: flags TR-FRET format artefacts in PPARgamma SRC-2 recruitment agonist screen; TR-FRET ratio at 8 µM; actives 0.4% (n = 200,000); TR-FRET artefact counter-screen; active compounds read high
PPARg SRC3 recr: agonists of human PPARgamma SRC-3 coactivator recruitment; biochemical PPARgamma/SRC-3 coactivator recruitment assay; activation, % at 8 µM; actives 0.26% (n = 200,000); AID 731; P37231; in the data active = activation above about 23%;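 note: 0% = DMSO and 100% = reference agonist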
SRC1 TRFRET art: flags TR-FRET format artefacts in PPARgamma SRC-1 recruitment agonist screen | TR-FRET detection artefact counter-screen, emission ratio; active compounds read high | TR-FRET ratio at 8 µM | actives 0.34% (n = 99,000) | AID 1051; in the data active = TR-FRET ratio above about 2300
* hit, by the source's call; / = no result given. Cut-off read from the data, not from the text of the source, unless noted: active = TR-FRET ratio above about 2000; inactive = the rest.

SMILES	PPARg SRC-2 ag	SRC3 TRFRET art	PPARg SRC1 recr	TR-FRET SRC-2 ct	PPARg SRC3 recr	SRC1 TRFRET art
N#Cc1ccccc1CSc1nc2ncc(Br)cc2[nH]1	15.8	1759	3.7	1754	3.0	1936
C#CCSc1nnc(-c2ccccc2)c(=O)[nH]1	22.5*	/	3.7	1756	9.3	/
O=c1c(-c2n[nH]c(=S)n2-c2ccccc2)cccn1Cc1cccc(Cl)c1	12.5	1865	15.6	1986*	6.1	2294
Cc1ccc(C(=O)CSc2nnc(N)s2)c(C)c1	3.7	1794	4.1	1497	0.6	1753
COC(=O)c1c(NC(=O)COC(=O)[C@@H](NS(=O)(=O)c2ccc(C)cc2)C(C)C)sc2c1CCC2	6.0	1800	-0.3	1637	3.1	2338*
COC(=O)c1ccccc1NC(=O)COc1ccc(S(=O)(=O)NC(C)C)cc1	5.0	1489	5.4	1608	6.4	1832
CCC(=O)Nc1ccc(C(=O)N/N=C/c2ccc([N+](=O)[O-])cc2)cc1	3.7	1554	11.2	1712	7.2	2345*
C=CCN(CC=C)CC(O)CN(c1cc([N+](=O)[O-])ccc1OC)S(=O)(=O)c1ccccc1 (configuration not stated)	-2.5	1721	4.1	1518	1.9	1771
CC(=O)N1N=C(c2ccc(C)o2)CC1c1ccc(Br)cc1 (configuration not stated)	4.7	/	3.1	1541	8.4	/
O=C(c1ccccc1Cl)N(Cc1ccc(Br)cc1)N1C(=O)CCC1=O	15.8	1716	7.1	1709	7.3	1892
COc1ccc(C(=O)OCC(=O)N2CCCC2=O)c(OC)c1	-6.5	1699	-4.3	1464	-3.2	1678
CC1=CCC[C@@H]2[C@@](C)(CC/C(C)=C/C(=O)O)[C@H](C)CC[C@@]12C	2.1	1352	3.9	1491	3.8	1804
Cc1cccc(N2CCN(C(=O)c3ccncc3)CC2C)c1 (configuration not stated)	-4.1	/	0.5	1601	1.5	/
Cc1ccc(OCCN2C(=O)C(=O)c3cccc(C)c32)cc1	-3.0	1687	-0.5	1637	2.8	1643
COC(=O)CSc1nnc(CNC(=O)c2ccc(OC)c(OC)c2)n1C	10.8	1675	15.2	1567	2.4	1836
Cc1c(C(=O)N2CCCCC2)nn(-c2ccc(Cl)cc2)c(=O)c1C#N	-3.2	1442	4.3	1454	-3.0	1475
CC(Nc1ccc(Cl)cc1)c1cc(Cl)ccc1O (configuration not stated)	3.9	/	1.2	1301	7.0	/
CCOC(=O)c1c(NC(=O)CSc2c[nH]c3ccccc23)sc2c1CCCC2	-13.8	4458*	-4.8	1640	1.4	1766
CC(=O)CCc1ccc(OC(=O)c2cccnc2)cc1	25.9*	/	4.5	1983*	0.6	/
COC(=O)c1ccccc1NC(=O)Cc1nc(-c2ccccc2)sc1-c1ccc(C)cc1	-5.9	2243*	6.6	1651	4.2	1833
O=C(COc1cccc(Cl)c1)Nc1nc(-c2ccc(S(=O)(=O)N3CCOCC3)cc2)cs1	11.4	/	11.2	2278*	21.0	/
CCOC(=O)c1cnc2c(C)c(Cl)ccc2c1N1CCOCC1	-0.4	/	7.2	1588	40.1*	/
Cc1nn(-c2ccccc2)c(C)c1/C=N/NC(=O)CSc1nnc(SCc2cccc3ccccc23)s1	14.3	1630	5.7	1654	-1.3	1805
Cc1cccn2c(=O)c3cc(C(=O)NCC4CCCO4)c(=N)n(Cc4cccnc4)c3nc12 (configuration not stated)	4.3	1472	16.6	1761	1.7	2542*
O=C(CSc1ccc(Br)c2cccc(Cl)c12)Nc1ccc(S(=O)(=O)Nc2nccs2)cc1	10.4	2321*	30.0*	1982*	11.7	2830*
SMILES	PPARg SRC-2 ag	SRC3 TRFRET art	PPARg SRC1 recr	TR-FRET SRC-2 ct	PPARg SRC3 recr	SRC1 TRFRET art
COc1ccc(-n2c(O)c(C=Nc3ccccc3)c3ccccc3c2=O)cc1	2.3	1574	0.8	1565	-0.9	1953
CCOC(=O)CSc1nnc(NCC(=O)OC(C)C)c(=O)[nH]1	7.3	/	7.0	1728	7.4	/
COc1cc(OC)cc(C(=O)NCC(=O)OCC(=O)c2ccc3c(c2)-c2ccccc2C3)c1	6.8	2602*	7.7	2065*	5.3	2143
CCOC(=O)C1=C(C)Nc2ccccc2N=C1NC(=O)c1cccc(S(=O)(=O)N(C)C)c1	4.3	/	3.5	1733	4.3	/
CCOc1cccc(C(=O)Nc2nc(-c3ccc(S(=O)(=O)N4CCOCC4)cc3)cs2)c1	18.1	/	14.0	2173*	19.4	/
CC(=O)NC1=NC(=O)/C(=C/c2cc(C)n(-c3ccc(NC(C)=O)cc3)c2C)S1	4.6	2601*	2.9	1615	24.1*	1777
S=c1[nH]nc(Cc2cccc3ccccc23)o1	-6.6	1601	-7.7	1336	2.6	1581
O=C(Nc1nc(-c2ccccc2)nc2ccccc12)c1ccc(F)cc1	10.8	2774*	-0.8	1915	34.4*	1991
COc1ccccc1C(=O)Nc1cccc(-c2cn3ccsc3n2)c1	5.6	/	3.4	1580	27.6*	/
FC(F)(F)c1cccc(-c2ccn3ncnc3n2)c1	3.6	1524	4.4	1645	-1.8	1832
c1ccc2[nH]c3cc4ncnc4cc3nc2c1	8.1	1699	21.8*	1543	14.7	1830
COc1ccc(CC(=O)NCc2nnc(SCC(=O)Nc3ccccc3)n2C)cc1	8.1	1639	7.2	1582	1.1	1814
Cc1c(N=Nc2ccc(O)cc2)c(=O)n(-c2ccccc2)n1C	3.1	2164*	12.5	1632	3.2	2013
O=C(CSc1nnc(-c2cccs2)n1-c1ccccc1)N1CCc2ccccc21	5.9	/	30.1*	1416	-3.6	/
CCNC(=S)N=Nc1c(O)[nH]c2ccc([N+](=O)[O-])cc12	11.1	1665	8.0	1982*	0.2	2171
O=S(=O)(c1ccccc1)c1cnn2c(C(F)(F)F)cc(-c3ccc(F)cc3)nc12	3.9	/	21.3*	1524	5.2	/
O=C(OC(C(=O)Nc1cccc(C(F)(F)F)c1)c1ccccc1)C1CCCCC1 (configuration not stated)	-0.7	1682	-8.1	1536	-0.7	1523
CC(O)CNc1nc2ccccc2n1CC(=O)NC12CC3CC(CC(C3)C1)C2 (configuration not stated)	6.1	1530	4.6	1534	4.3	1908
NC(N)=Nc1nc(CSCC/C(N)=N/S(N)(=O)=O)cs1	6.9	1747	21.6*	1766	6.1	1933
S=C(NCc1ccco1)Nc1ccc(Oc2ccccc2)cc1	-0.6	1500	3.5	1478	1.8	1756
CCOC(=O)c1c(NC(=O)Cc2cccs2)sc(C(=O)NC2CCCC2)c1C	2.4	/	1.3	1550	34.5*	/
Cc1cc(NS(=O)(=O)c2ccc(Br)s2)no1	0.7	/	7.5	1545	-3.6	/
COc1ccccc1OC(C)C(=O)Nc1nc(-c2ccc(S(=O)(=O)N3CCOCC3)cc2)cs1 (configuration not stated)	8.8	/	5.3	2207*	-12.1	/
CCOC(=O)C1=C(C)Nc2ccccc2N=C1NC(=O)c1ccc(Cl)c(S(=O)(=O)N2CCCC2)c1	3.5	2223*	5.1	1448	1.0	2193
CC(=O)Nc1cccc(Oc2ncnc3scc(-c4ccc(C(C)C)cc4)c23)c1	-6.0	1408	-5.6	1557	-0.6	1657
